# Reference: PubChem BioAssay (NCI)
# Compounds without any hit were thinned out: in the full panel of roughly 83,000, 20% have a hit.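 Each cell line was grown in a 96-well plate and treated with one concentration of compound for 48 hours. Values below 10 were considered active.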 Values without a mark were called inactive. Active and inactive are the calls of the source.
# Test system: 786-0 renal
# Assay: NCI-60 one-dose screen, 48 h (100 = growth as untreated, 0 = no growth, -100 = all killed)
# Settings: 10 µM unless noted
row,SMILES,growth
1,CC(=O)Oc1ccc(CCN2C(=O)CSC2=S)cc1,79.7%
2,COc1cc(/C=N/n2cnc3oc(-c4ccccc4)cc3c2=N)cc(CN2CCOCC2)c1O,45.6%
3,CCOC(=O)/C=c1\sc2n(c1=O)C1C(NN=2)N(CC)C(=O)N1CC (centres undefined),63%
4,CN(C)c1ccc(/C=N/Nc2nc(N/N=C/c3ccc(N(C)C)cc3)nc(N3CCOCC3)n2)cc1,84.6%
5,COc1cc2oc(-c3cccc(NC(=O)c4cc(NC(=O)[C@H](C)NC(=O)OC(C)(C)C)ccc4C)c3)cc(=O)c2c(OC)c1OC,77.5%
6,CN1CCN(Cc2ccc(NC(=O)c3cncc(C#Cc4cnc5ccc(NC6CCOCC6)nn45)c3)cc2C(F)(F)F)CC1,-88.3% (active)
7,O=C(Nc1ccc(Cl)cc1)Nc1nc2ccc([N+](=O)[O-])cc2s1,5.56% (active)
8,CCCCCCNC(=O)Oc1ccc(/C(=C(/C)c2ccc(OC)cc2)c2ccc(OCCN3CCCC3)cc2)cc1,40.9%
9,O=c1c2ccccc2nc(COc2ccccc2)n1/N=C/C=C/c1ccccc1,100%
10,CCCCCc1ccc(S(=O)(=O)N(C(C)=O)c2cccc(-c3csc(N(CCN4CCN(C)CC4)C(C)=O)n3)c2)cc1,6.89% (active)
11,O=C(NNc1nc2cc(F)c(F)cc2n2cccc12)c1ccncn1,11.9%
12,O=C(CCCCCCN1CC(=O)N2[C@@H](c3cccc(Cl)c3)c3[nH]c4ccccc4c3C[C@H]2C1=O)NO,79%
13,O=C(/C=C/c1cn(-c2ccccc2)nc1-c1ccc(Cl)cc1)c1cc2ccccc2oc1=O,46%
14,COc1cc(/C=C/C(=O)c2ccc(NC(=O)COc3cccc4cccnc34)cc2)cc(OC)c1OC,89%
15,O=C(Nc1cccc(Cl)c1)Nc1nc2ccc([N+](=O)[O-])cc2s1,8.65% (active)
16,O=C(NNc1nc2cc(F)cc(F)c2n2cccc12)c1ccncn1,7.83% (active)
17,C[C@H]1[C@H](C)CC[C@]2(COC(=O)c3cccnc3)CC[C@]3(C)C(=CC[C@@H]4[C@@]5(C)CCCNC(C)(C)[C@@H]5CC[C@]43C)[C@H]12,70.7%
18,CN1CCN(c2ccc(NC(=O)Nc3ccc4c(ccn4-c4cccc(C(N)=O)n4)c3)cc2C(F)(F)F)CC1,6.16% (active)
19,COc1ccc(OC)c([C@H]2c3[nH]c4ccccc4c3C[C@H]3C(=O)N(CCCCCCC(=O)NO)CC(=O)N23)c1,99.5%
20,CS(=O)c1nccc(-c2c(-c3ccc(F)c(OCc4ccccc4)c3)nc3sccn23)n1 (centres undefined),99.1%

row,SMILES,growth
1,CC(=O)NC(C)(C)C(=O)N1CCC[C@H]1C(=O)NC(C)(C)C(=O)N[C@@H](C)C(=O)NC(C)(C)C(=O)N[C@@H](C)C(=O)N[C@@H](CCC(N)=O)C(=O)NC(C)(C)C(=O)N[C@H](C(=O)NC(C)(C)C(=O)NCC(=O)N[C@@H](CC(C)C)C(=O)NC(C)(C)C(=O)N1CCC[C@H]1C(=O)N[C@H](C(=O)NC(C)(C)C(=O)NC(C)(C)C(=O)N[C@@H](CCC(N)=O)C(=O)N[C@@H](CCC(N)=O)C(=O)N[C@H](CO)Cc1ccccc1)C(C)C)C(C)C,97.4% [4.25 µM]
2,C=C(C)[C@@H]1CC[C@]2(C(=O)NCCCN(CCC#N)CCC#N)CC[C@]3(C)[C@H](CC[C@@H]4[C@@]5(C)CCC(=O)C(C)(C)[C@@H]5CC[C@]43C)[C@@H]12,101%
3,O=C(CN1C(=O)S/C(=C\c2ccccc2)C1=O)Nc1ccc(C(=O)/C=C/c2cc3ccccc3nc2Cl)cc1,94.8%
4,N#Cc1c(-c2cccs2)cc(-c2cnccn2)nc1SCC(=O)NNC(=S)Nc1ccc(F)cc1,99.3%
5,CN1CCN(c2nc(-c3cnc4ccccc4n3)cc3ccccc23)CC1,56.4%
6,Cc1cc(O)c(=O)cc2c1C[C@H]1CC(C)(C)/C=C/C[C@]3(C)Oc4cc(=O)c(O)cc(C)c4C[C@H]3C[C@H](O)[C@@]1(C)O2,-24.3% (active)
7,CC(C)=CCC[C@](C)(O)[C@H]1CC[C@]2(C)[C@@H]1CC[C@@H]1[C@@]3(C)CCC(NC(=O)c4ccccc4C(=O)O)C(C)(C)[C@@H]3CC[C@]12C (some centres undefined),99.9%
8,CN1CCN(c2ccc3c(C(N)=O)c(NC(=O)c4ccc(C(C)(C)C)cc4)sc3c2)CC1,71.2%
9,COc1ccc(-c2nc(SCC(C)C)nc(N/N=C\c3cccc([N+](=O)[O-])c3)c2C#N)cc1,4.44% (active)
10,Cc1cc(F)cc(NS(=O)(=O)c2ccc(-c3cnc(C4CC4)o3)cc2)c1,47%
11,C/C(=N\NC(=O)CSc1nc2sc3c(c2c(=O)n1-c1ccccc1)CCC(C)C3)c1ccc(Cl)cc1 (centres undefined),7.93% (active)
12,COc1ccc(NC(=O)[C@H](C)N)cc1C(=O)Nc1cccc(-c2cc(=O)c3c(OC)c(OC)c(OC)cc3o2)c1,63.5%
13,CC[C@H](C)[C@H]1NC(=O)[C@@H]([C@H](O)C(C)C)NC(=O)[C@@H](C)N(C)C(=O)[C@H](C)N(C)C(=O)[C@H](CC(C)C)NC(=O)[C@H](CC(C)C)N(C)C(=O)[C@H](C)N(C)C1=O,0.205% (active)
14,IP(CCCSc1n(Cc2ccc3ccccc3c2)c(-c2ccccc2)c(-c2ccccc2)[n+]1Cc1ccc2ccccc2c1)(c1ccccc1)(c1ccccc1)c1ccccc1,87.2%
15,N/C(=N\OC(=O)CSc1nc2ccccc2s1)c1ccc(Cl)cc1,102%
16,CC(=O)NC(C)(C)C(=O)N[C@@H](C)C(=O)NC(C)(C)C(=O)N[C@@H](C)C(=O)NC(C)(C)C(=O)N[C@@H](C)C(=O)N[C@@H](CCC(N)=O)C(=O)NC(C)(C)C(=O)N[C@H](C(=O)NC(C)(C)C(=O)NCC(=O)N[C@@H](CC(C)C)C(=O)NC(C)(C)C(=O)N1CCC[C@H]1C(=O)N[C@H](C(=O)NC(C)(C)C(=O)NC(C)(C)C(=O)N[C@@H](CCC(N)=O)C(=O)N[C@@H](CCC(N)=O)C(=O)N[C@H](CO)CC1CCCCC1)C(C)C)C(C)C,78.6% [5 µM]
17,CCOC(=O)C1=C(C)Nc2nnc(Nc3ccccc3)n2C1c1ccccc1 (centres undefined),75.5%
18,COc1cc(OC)c(S(N)(=O)=O)cc1C(=O)/C=C/c1ccccc1,15.3%
19,CCOC(=O)/C(F)=C/C1CC1C1CCCCC1 (centres undefined),102%
